Inconclusive results are not listed. Activity calls are given as the source filed them. The call rests on the fitted dose curve; in most records, active means well fitted curve in the direction sought with a large enough effect; inconclusive means small, poorly fitted or top-dose-only effect, or another doubt; inactive means no such curve, though single readings can be large; an effect the other way counts as inactive or inconclusive.
How the values were obtained:
[1] = target: Glutathione peroxidase 1 (Homo sapiens) (UniProt P07203); test: Primary qHTS Assay for Inhibitors of Recombinant Selenoprotein Glutathione Peroxidase 1 (GPX1) (AID 1845191); further: nearly all actives have a fitted effect of over 65% in size; on activity, negative = inhibition: on the % scale 0 is the no-effect control and ±100 the full control effect
Chain of Glutathione peroxidase 1 (Homo sapiens) (P07203 whole entry, looked up): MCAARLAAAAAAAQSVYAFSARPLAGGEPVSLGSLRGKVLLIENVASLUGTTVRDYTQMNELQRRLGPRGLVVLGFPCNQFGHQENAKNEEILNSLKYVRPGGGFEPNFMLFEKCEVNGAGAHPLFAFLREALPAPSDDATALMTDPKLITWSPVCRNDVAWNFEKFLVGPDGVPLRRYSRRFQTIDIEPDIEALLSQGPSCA
In short: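 GPX1 10 nM, GR 100 nM, GSH 1 mM, NADPH 0.5 mM, CHP 0.5 mM (final). 30-min cpd preincubation, RT. Ex340/Em450 read t=0, t=15 min.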

[2] = target: Phospholipid hydroperoxide glutathione peroxidase GPX4 (Homo sapiens) (UniProt P36969); test: Primary qHTS Assay for Inhibitors of Recombinant Selenoprotein Glutathione Peroxidase 4 (GPX4) (AID 1845192); further: nearly all actives have a fitted effect of over 65% in size; on activity change, negative = inhibition: series mostly up to about 50 µM; on the % scale 0 is the no-effect control and ±100 the full control effect
Chain of Phospholipid hydroperoxide glutathione peroxidase GPX4 (Homo sapiens) (P36969 whole entry, looked up): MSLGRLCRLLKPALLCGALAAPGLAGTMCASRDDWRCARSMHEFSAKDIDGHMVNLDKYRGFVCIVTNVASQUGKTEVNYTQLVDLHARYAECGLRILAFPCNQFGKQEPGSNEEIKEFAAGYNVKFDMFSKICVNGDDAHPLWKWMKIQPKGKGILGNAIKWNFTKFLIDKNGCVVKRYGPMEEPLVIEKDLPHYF
In short: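 qHTS, GR-coupled: GPX4 200 nM + cpd 30 min RT → GSH 1 mM, NADPH 0.5 mM, GR 100 nM → CHP 0.5 mM start; fluor 340/450 at t0 and t15 min; no-enzyme wells as control.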

[3] = target: Luciferin 4-monooxygenase (Photinus pyralis) (UniProt P08659); test: Primary firefly luciferase (FLuc) qHTS assay for identification of artifact compounds. (AID 1845220); further: nearly all actives have a fitted effect of over 60% in size;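 on activity change, negative = inhibition: series mostly up to about 54 µM; plate controls were DMSO vehicle for no effect and no enzyme for full effect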
In short: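 qHTS, 15 min compound preincubation with substrate (10 uM luciferin, 10 uM ATP) at RT, then 10 nM FLuc; 5 min; luminescence; % inhibition vs no-enzyme/DMSO controls, 4-parameter Hill fit.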

[4] = Primary fluorescence-based thiol-reactive (MSTI) qHTS assay for identification of artifact compounds. (AID 1845221);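 further: series mostly up to about 54 µM; thiol-reactive compounds lower the probe fluorescence signal; nearly all actives have a fitted effect of over 65% in size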
In short: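 First, 4 uM MSTI in 2% DMSO/PBS pH 7.4 was dispensed; next, compounds were added; then plates sat 1 h at room temperature without light. Finally, emission at 598 nm was recorded.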

[5] = tested on: Nanoluciferase (engineered Oplophorus gracilirostris luciferase); test: Primary Nanoluciferase (NLuc) qHTS assay for identification of artifact compounds. (AID 1845222); further: series mostly up to about 54 µM
In short: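 Luminescence read-out of secreted NLuc in S16 cell conditioned medium (1:55); compounds tested with 15 min RT preincubation, then Nano-Glo substrate 1:100, 5 min. % inhibition vs no-enzyme and DMSO controls, 4-parameter Hill fit.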

[6] = Primary redox qHTS assay for identification of artifact compounds. (AID 1845223);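 further: 0% = DMSO and 100% = reference compound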
In short: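 Redox-cycling detection via DTT (250 uM final) oxidation coupled to Amplex Red (25 uM)/HRP (250 mU/mL) in HBSS. 15 min preincubation plus 30 min after DTT, room temperature. Ex/Em 525/598 nm; 4-parameter Hill fit against DMSO and 10 uM DA3003.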

O=c1[nH]c2ccc(C#CCN3CCC(Cc4ccccc4)CC3)cc2[nH]1
inactive: Potency [1] | Potency [2] | Potency [3] | Potency [4] | Potency [5] | Potency [6]

C=C1CC(=O)C2OC2(C)CC2OC(=O)C(=C)C2C(O)C1OC(=O)/C(C)=C\C (stereo not given)
inactive: Potency [1] | Potency [2] | Potency [3] | Potency [4] | Potency [5] | Potency [6]

Cc1sc2c(c1C)C(c1ccc(Cl)cc1)=N[C@H](CC(=O)NCCCCNC(=O)COc1cccc3c1C(=O)N([C@H]1CCC(=O)NC1=O)C3=O)c1nnc(C)n1-2
inactive: Potency [1] | Potency [2] | Potency [3] | Potency [4] | Potency [5] | Potency [6]

O=C(NCC1(c2nc(-c3ccccc3)cs2)CCOCC1)c1cccc(-c2noc(C(F)(F)F)n2)c1
inactive: Potency [1] | Potency [2] | Potency [3] | Potency [4] | Potency [5] | Potency [6]

CCC(C)C(=O)Oc1cc(C)ccc1C1(COC(=O)C(C)C)CO1 (stereo not given)
inactive: Potency [1] | Potency [2] | Potency [3] | Potency [4] | Potency [5] | Potency [6]

CCOc1cccc(NC(=O)c2ccc(N3CCCC3)c(C(F)(F)F)c2)c1
inactive: Potency [1] | Potency [2] | Potency [3] | Potency [4] | Potency [5] | Potency [6]

N#Cc1cc(CN2CCC(Nc3ncnc4sc(Cl)cc34)CC2)ccc1F
inactive: Potency [1] | Potency [2] | Potency [3] | Potency [4] | Potency [5] | Potency [6]

CCCc1ccc(OCC(=O)N(Cc2nc(-c3cccnc3)no2)C(C)C)cc1
inactive: Potency [1] | Potency [2] | Potency [3] | Potency [4] | Potency [5] | Potency [6]

C=C(C)C1=C[C@@]2(C)C(=CC1=O)CC[C@@H](O)[C@@H]2C
inactive: Potency [1] | Potency [2] | Potency [3] | Potency [4] | Potency [5] | Potency [6]

C=C[C@](C)(O)CC[C@H]1C(C)=CC(=O)[C@H]2C(C)(C)CCC[C@]12C
inactive: Potency [1] | Potency [2] | Potency [3] | Potency [4] | Potency [5] | Potency [6]

C[C@H]1CC[C@@]2(OC1)O[C@H]1CC3[C@@H]4CC[C@@H]5C[C@@H](O[C@@H]6O[C@H](CO)[C@@H](O[C@@H]7O[C@@H](C)[C@H](O)[C@@H](O)[C@H]7O)[C@H](O)[C@H]6O[C@@H]6O[C@H](CO)[C@@H](O)[C@H](O)[C@H]6O)CC[C@]5(C)C4CC[C@]3(C)[C@H]1[C@@H]2C (stereo not given in full)
inactive: Potency [1] | Potency [2] | activity change, negative = inhibition [3] 0.648% [at 11.6 µM] | activity change, negative = thiol reactive [4] 131% [at 11.5 µM] | activity, negative = inhibition [5] 2.19% [at 11.6 µM] | redox activity (% of DA3003) [6] -5.48% [at 11.5 µM]

CCOC(=O)CCNc1cc(N2CCc3ccccc3CC2)nc(-c2cccnc2)n1
inactive: Potency [1] | Potency [2] | Potency [3] | Potency [4] | Potency [5] | Potency [6]

COc1ccc(CCCN2CCC(COC(c3ccccc3)c3ccccc3)CC2)cc1
inactive: Potency [1] | Potency [2] | Potency [3] | Potency [4] | Potency [5] | Potency [6]

CC1=CC2/C=C(\C)CCC(O)C(=O)C(O)CC(=O)C23C(=O)NC(CC(C)C)C3C1C (stereo not given)
inactive: Potency [1] | Potency [2] | Potency [3] | Potency [4] | Potency [5] | Potency [6]

C/C=C(\C)C(=O)OC1C=C(C)CC(OC(=O)c2ccc(O)cc2)C2C1(C)CCC2(O)C(C)C (stereo not given)
inactive: Potency [1] | Potency [2] | Potency [3] | Potency [4] | Potency [5] | Potency [6]

Cc1sc2c(c1C)C(c1ccc(Cl)cc1)=N[C@@H](CC(=O)Nc1ccc(OCCOCCOCCOCCNc3cccc4c3C(=O)N(C3CCC(=O)NC3=O)C4=O)cc1)c1nnc(C)n1-2 (stereo not given in full)
inactive: Potency [1] | Potency [2] | Potency [3] | Potency [4] | Potency [5] | Potency [6]

COc1cc(C(=O)NC(=S)Nc2cccc(NC(=O)c3ccccc3)c2)cc(OC)c1OC
inactive: Potency [1] | Potency [2] | Potency [3] | Potency [4] | Potency [5] | Potency [6]

NC(=O)CCCSc1nc(N)nc(-c2c(Cl)cc3c4c(cccc24)COC3)n1
inactive: Potency [1] | Potency [2] | Potency [3] | Potency [4] | Potency [5] | Potency [6]

Cc1cnn(-c2ccccc2)c1NC(=O)COCc1ccccc1
inactive: Potency [1] | Potency [2] | Potency [3] | Potency [4] | Potency [5] | Potency [6]

Cc1cccc(-c2[nH]ncc2-c2ccnc3ccccc23)n1
inactive: Potency [1] | Potency [2] | Potency [3] | Potency [4] | Potency [5] | Potency [6]

CC(C)NCCCn1c(Sc2cc3c(cc2I)OCO3)nc2c(N)ncnc21
inactive: Potency [1] | Potency [2] | Potency [3] | Potency [4] | Potency [5] | Potency [6]

O=C(Nc1ccc2[nH]c(=O)oc2c1)C(=O)N1CCC(Cc2ccc(F)cc2)CC1
inactive: Potency [1] | Potency [2] | Potency [3] | Potency [4] | Potency [5] | Potency [6]

CCCc1cc2c(N3CCN(C4=NCC(C)(C)S4)CC3)ncnc2s1
inactive: Potency [1] | Potency [2] | Potency [3] | Potency [4] | Potency [5] | Potency [6]

CCC(C)C(=O)OC1C(C)C2(O)C(C=C(CO)CC3(O)C(=O)C(C)=CC32)C2C(C)(C)C12OC(=O)C(C)C (stereo not given)
inactive: Potency [1] | Potency [2] | Potency [3] | Potency [4] | Potency [5] | Potency [6]

CCC(=C(c1ccc(OCCN2CCCC2)cc1)c1ccc(OCCN2CCCC2)cc1)c1ccccc1
inactive: Potency [1] | Potency [2] | Potency [3] | Potency [4] | Potency [5] | Potency [6]

Reference: PubChem BioAssay (NCATS)
